# Assay results from PubChem BioAssay AID1851 (National Center for Advancing Translational Sciences (NCATS), 2009).
# “And” between values parts separate entries of the source, which are not always exact repeats. Equal entries are not always repeated. In all, about 16,000 compounds went through this assay and about 2,600 (16%) were called active. Inconclusive results (about 20%) are left out. Calls come from the whole dose curve; as a rule, active = well fitted curve in the direction sought with a large enough effect; inconclusive = small, poorly fitted or top-dose-only effect, or effect the other way; inactive = no such curve, though single readings can be large or run the other way. Not all results are given here. Where a structure was tested more than once in an assay, its records may differ in their call.
# Biological target: Cytochrome P450 2D6 (Homo sapiens) (UniProt P10635)
# Sequence (P10635 whole entry, looked up): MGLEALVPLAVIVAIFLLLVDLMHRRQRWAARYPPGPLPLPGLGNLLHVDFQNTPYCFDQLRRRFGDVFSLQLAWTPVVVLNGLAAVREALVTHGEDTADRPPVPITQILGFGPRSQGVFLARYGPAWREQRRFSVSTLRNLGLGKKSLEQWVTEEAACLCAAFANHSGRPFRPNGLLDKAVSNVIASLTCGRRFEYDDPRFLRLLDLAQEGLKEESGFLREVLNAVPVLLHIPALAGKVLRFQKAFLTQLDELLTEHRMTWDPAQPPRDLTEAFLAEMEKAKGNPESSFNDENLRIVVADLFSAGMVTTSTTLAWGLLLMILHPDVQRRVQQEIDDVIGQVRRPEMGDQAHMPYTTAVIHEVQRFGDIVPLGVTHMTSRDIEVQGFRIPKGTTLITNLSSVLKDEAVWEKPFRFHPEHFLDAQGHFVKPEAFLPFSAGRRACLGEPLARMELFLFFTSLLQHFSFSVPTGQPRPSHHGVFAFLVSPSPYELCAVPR
# Test: Cytochrome panel assay with activity outcomes
# Conditions: recombinant CYP, pro-luciferin dealkylation, luminescence, p450-cyp2d6; series mostly up to 57.1 µM; activity, negative = inhibition: at the top concentration
# % is set by controls: 0 for no effect and ±100 for the full control effect.
Compound,"activity, negative = inhibition",AC50
C/C(=N\NC(=S)Nc1ccc(F)cc1)C1CC1,-27% (inactive),–
CC(=O)Nc1ccc(-c2cc(-c3ccc(NC(C)=O)cc3)nc(-c3ccccc3)n2)cc1,-3.17% (inactive),–
C[C@@H](CSC(=N)N)C(N)=O,4.14% [at 11.4 µM] (inactive),–
CC(C)[C@@H]1O[C@H](/C=C\c2ccccc2)OCC1(C)C,-1.61% [at 11.4 µM] (inactive),–
CCN(CC)CCCCCCCCOC(=O)c1cc(OC)c(OC)c(OC)c1,–,31.6 µM (active)
Cc1c(Cl)cccc1NC(=O)C[C@H]1Sc2ccccc2NC1=O,-12% [at 11.4 µM] (inactive),–
NCCS(=O)O,7.44% (inactive),–
Cc1ccc([N+](=O)[O-])cc1NC(=S)NC(=O)C(C)(C)C,13.5% (inactive),–
COc1ccccc1CCn1c(=O)c(-c2cc(F)cc(F)c2)nc2cncnc21,-11.2% (inactive),–
O=C(CNCCO)N1CCc2ccccc21,-26.9% (inactive),–
O=C(O)/C=C\C(=O)Nc1ccc2c(c1)-c1ccccc1C2,8.73% [at 11.4 µM] (inactive),–
COc1ccc(CCN2C(=O)C(O)=C(C(=O)c3ccco3)C2c2cccs2)cc1OC (configuration not stated),-8.35% (inactive),–
CCOC(=O)N/N=C/c1ccc(F)cc1,11.2% (inactive),–
COC(=O)[C@H](Cc1ccccc1)NC(=O)[C@@H](C)CO,3.71% [at 11.4 µM] (inactive),–
O=S(Cc1ccccc1)CC(O)(c1ccccc1)c1ccccc1 (configuration not stated),–,2.24 µM (active)
O=C(CSc1cccc2cccnc12)OCC(=O)c1ccccc1,-14% (inactive),–
O=c1c(-c2ccc(F)cc2)nc2cnc(N3CCOCC3)nc2n1Cc1cccs1,-3.77% (inactive),–
O=C(NC1CCN(Cc2ccccc2)CC1)c1ccc(I)cc1,–,12.6 µM (active)
CCc1nnc(NC(=O)CSc2nc3cc4c(cc3cc2C)OCCO4)s1,-3.67% (inactive),–
Cc1nc(SCC(=O)c2cc3ccccc3oc2=O)c(C#N)c(C)c1C(=O)Nc1ccccc1,13.9% (inactive),–
COC(=O)C/C=C\[C@@H](C)[C@@H](/C=N\O[C@@H](C)c1cn([C@H](CO)Cc2ccccc2)nn1)OC,15.1% [at 11.4 µM] (inactive) and 6.44% [at 11.4 µM] (inactive),–
COc1ccccc1CN1CCC2(CC1)CCN(C(=O)c1ccco1)CC2,–,12.6 µM (active)
Cc1noc(NS(=O)(=O)c2ccc(NC(=O)CC34CC5CC(CC(Br)(C5)C3)C4)cc2)c1C,13% (inactive),–

Compound,"activity, negative = inhibition",AC50
O=C(Cc1ccccc1I)Nc1ccccc1,–,20 µM (active)
CCOC(=O)Cc1csc(NC(=O)c2ccc(S(=O)(=O)N3CCCCC3)cc2)n1,1.88% (inactive),–
O=C(Oc1ccccc1)N1CCC2(CC1)CN(c1ncccn1)C2,-6.97% (inactive),–
N#CCCn1c(=O)c(-c2ccccc2)nc2cnc(Oc3cccc(Cl)c3)nc21,2.25% (inactive),–
COc1ccc(CC(=O)Nc2cccc(/C(C)=N/NC(=O)c3cccc([N+](=O)[O-])c3)c2)cc1,-14.5% (inactive),–
O=C(c1ccc2c(=O)n(Cc3ccco3)c(=S)[nH]c2c1)N1CCN(c2ccccc2)CC1,-19.2% (inactive),–
Cc1cccc(CNc2ncnc3ccc(-c4cccc(C#N)c4)cc23)c1,-17.4% (inactive),–
CC(=O)NCCNc1ncncc1-c1ccccc1C(F)(F)F,-20.6% (inactive),–
CC1=C(C(N)=O)C(c2ccccn2)n2nc(SCc3ccccc3Cl)nc2N1 (configuration not stated),-0.385% (inactive),–
COc1cc(/C=N/NC(=O)c2cccs2)ccc1OCc1ccccc1,-7.01% (inactive),–
Cc1noc(COc2ccc(OCc3nc(C)no3)cc2)n1,-22.9% (inactive),–
C/C(CC(=O)NC1CCCC1)=N\NC(=O)Cc1cccs1,10.6% (inactive),–
COc1ccc2cc3[n+](cc2c1OC)CCc1cc2c(cc1-3)OCO2,–,2.51 µM (active)
O=C(O)[C@@H]1[C@@H](C(=O)NCc2cccnc2)[C@@H]2C=C[C@@H]1O2,20.9% [at 11.4 µM] (inactive),–
CNc1oc(C)nc1S(=O)(=O)c1ccc(C)cc1,1.25% (inactive),–
c1ccc(CSc2nnc([C@@H]3CCCN3)o2)cc1,-29.5% (inactive),–
CCCc1cc2c(cc1NC(=O)c1ccccc1C)OCO2,–,8.91 µM (active)
Cc1cccc(OCCSCc2nc3ccccc3[nH]2)c1,–,0.282 µM (active)
C/C(CCN1CCc2nc(-c3ccccc3)c(-c3ccccc3)cc2C1)=N\OC[C@@H](C)[C@H](OCc1ccccc1)C(C)C,13.5% [at 11.4 µM] (inactive),–
CO[C@@]12C[C@@H](COC(=O)c3cncc(Br)c3)CN(C)[C@H]1Cc1cn(C)c3cccc2c13,–,39.8 nM (active) and 20 nM (active)
CC(=O)OCC(=O)[C@@]1(O)CC[C@@H]2[C@H]3CCC4=CC(=O)CC[C@]4(C)[C@]3(F)[C@@H](O)C[C@@]21C,-0.161% [at 25.6 µM] (inactive),–
Cc1ccc(C(=O)NC(=S)NCC(=O)c2ccccc2)cc1,-0.0035% (inactive),–
O=C(NC1(C(F)(F)F)NC(=O)N(Cc2cccnc2)C1=O)c1ccccc1 (configuration not stated),-26% (inactive),–

Compound,"activity, negative = inhibition",AC50
NCCNC(=S)S,-18.7% [at 11.4 µM] (inactive),–
Cc1cccc(Nc2ccccc2C(=O)OCC(=O)N(C)C2CCS(=O)(=O)C2)c1C (configuration not stated),-27.8% (inactive),–
O=C(c1ccccc1)c1ccc2nc(-c3ccc(NC(=O)c4ccccc4F)cc3)[nH]c2c1,-12.1% (inactive),–
Cn1c(=O)c2c(n(Cc3ccccc3)c1=O)NC(=O)C2CC(=O)NCc1cccc(Cl)c1 (configuration not stated),-23.2% (inactive),–
CCC(CC)c1nnc(NC(=O)COc2ccc3c(C)cc(=O)oc3c2)s1,-16.1% (inactive),–
CS(=O)(=O)Nc1cccc(-c2nc(NCc3cccs3)c3ccccc3n2)c1,–,10 µM (active)
CN(C)CCCN1c2ccc(O)cc2Sc2ccc(Cl)cc21,–,0.126 µM (active)
Cc1cc(C(F)(F)F)n2nc(-c3cnn(C)c3C(F)(F)F)c(Cl)c2n1,-26.1% (inactive),–
COc1cccc(/C=N\NC(=O)c2cc(OCC(F)(F)F)ccc2OCC(F)(F)F)c1,23.1% (inactive),–
O=C(NCCc1ccc(Cl)cc1)C1CCN(S(=O)(=O)N2CCC3(CC2)OCCO3)CC1,–,14.1 µM (active)
COc1cccc(Cn2c(=O)c(-c3cn(C)c4ccccc34)nc3cnc(N4CCOCC4)nc32)c1,-6.4% (inactive),–
CO[C@]1(C2=NCCN2)COc2ccccc2O1,–,inactive and 794 nM (active)
O=C(CCOc1ccccc1)Nc1ccccc1,21.3% (inactive),–
CC(C)NC1(C(N)=O)CCN(Cc2ccccc2)CC1,–,0.631 µM (active)
CC1(C)N=C(N)N=C(N)N1CCCCc1ccccc1,–,3.16 µM (active)
CCOc1ccc(NC2=NCC(=O)N2Cc2cccs2)cc1,–,7.08 µM (active)
COc1ccccc1CN1CC[C@@]2(CCCN(C(=O)c3cccn3C)C2)C1,–,0.316 µM (active)
Cc1ccc(-c2csc(N/N=C/c3ccco3)n2)cc1,-14.3% (inactive),–
Cc1c(N2C(=O)CS/C2=N\N=C\c2ccc(Cl)cc2)c(=O)n(-c2ccccc2)n1C,21% (inactive),–
Cn1c[n+](C)cc1/C=N/O,-3.03% (inactive),–
COc1ccc(OCCSc2ncn[nH]2)cc1,-13.2% (inactive),–
COC(=O)c1ccc(Oc2cc(C)nc(-n3nc(C)cc3C)n2)cc1,-10.5% (inactive),–
O=S(=O)(c1ccccc1)N1CCC[C@@]2(CCN(C(c3ccccc3)c3ccccc3)C2)C1,–,0.631 µM (active)

Compound,"activity, negative = inhibition",AC50
COCC(=O)N1CCC2(CCCN(C(=O)Nc3cccc(C#N)c3)C2)CC1,9.12% (inactive),–
O=C(O)c1cc(S(=O)(=O)N2CCCCC2)ccc1F,7.06% (inactive),–
CCCCN(CC)S(=O)(=O)N1CCC(C(=O)NCCCN2CCOCC2)CC1,-4.19% (inactive),–
CC1(C)CC2(CC(C)(C(=O)CSc3nc4ccccc4s3)OC2=O)C(=O)O1 (configuration not stated),-16.7% (inactive),–
CC(C)(C)CC(C)(C)c1cc(O)c(O)c(CN2CCCCC2)c1,-16.1% [at 11.4 µM] (inactive),–
C[C@]1(c2ccccc2)OC(C(=O)O)=CC1=O,5.34% (inactive),–
CCC1(O)c2ccccc2-c2ncccc21 (configuration not stated),6.35% (inactive),–
O=C(C/C=N/OCc1ccc(F)cc1Cl)c1cnc(-c2ccccc2)s1,10.7% (inactive),–
CSc1nc(C)c2c(n1)N(c1ccc(C(C)C)cc1)CC2,-7.45% (inactive),–
C[C@H](NCCC(c1ccccc1)c1ccccc1)c1ccccc1,–,0.158 µM (active)
NC(N)=NC(=O)Cc1c(Cl)cccc1Cl,–,inactive and 126 nM (active)
CCOC(=O)C1(C(=O)O)NC(=O)CC1c1ccccc1 (configuration not stated),–,inactive
COC(=O)c1ccccc1NC(=O)CSc1nnc(C(CO)NC(=O)c2ccccc2Cl)n1C (configuration not stated),-3.42% (inactive),–
O=C(O)CCSC1=NCCN1,15.4% [at 11.4 µM] (inactive),–
CO[C@@H]1COC(=O)C/C=C\[C@@H](C)[C@@H]2C=C[C@H](O)[C@@H](COC(=O)CCC[C@H]1C)O2,4.34% [at 11.4 µM] (inactive),–
CN(C)C(=O)CN(c1ccc2c(c1)OCO2)S(C)(=O)=O,-17.5% (inactive),–
O=C(O)CSc1ccn(Cc2ccccc2)c1,9% [at 11.4 µM] (inactive),–
COC(=O)N1CCC2(CC1)CCN(C(c1ccccc1)c1ccccc1)CC2,–,7.94 µM (active)
COc1ccc(N2C(=O)CCC(C(=O)O)C2c2ccc(F)cc2)cc1 (configuration not stated),1.51% (inactive),–
Cc1nn(-c2ccccc2)c(Cl)c1C(=O)Nc1c(C)n(C)n(-c2ccccc2)c1=O,6.41% (inactive),–
S=c1[nH]nc(CCc2ccccc2)n1Cc1ccccc1,-22.7% (inactive),–
Cc1[nH]c(N)nc(=S)c1CCC(=O)O,5.35% [at 11.4 µM] (inactive),–
COc1cnc(-c2ccccn2)nc1Oc1ccc(Cl)c2ccccc12,-13.3% (inactive),–
